TEAD-YAP block = TEAD-YAP interaction inhibition, primary screen, TEAD-YAP interaction inhibitor project, luminescence, HEK-TIYL cells; TEAD-Gal4/YAP UAS-luciferase luminescence; inhibition, % at 9.12 µM; hit rate 1.4% among 640,000; in the data active means inhibition above about 32%;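 further: 0% = median of test compound wells and 100% = reference inhibitor wells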
GPR151 activ = activators of human GPR151, primary screen, cell-based, PathHunter beta-arrestin, luminescence; hit rate 1% among 650,000; G-protein coupled receptor 151 (Homo sapiens), Q8TDV0; activation, % at 11.2 µM; AID 1508602, 2020; PathHunter beta-arrestin GPR151 cells; in the data active means activation above about 4.9%;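 further: 0% = median of compound wells and 100% = cells with positive control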
Target sequence (Q8TDV0 whole entry, looked up): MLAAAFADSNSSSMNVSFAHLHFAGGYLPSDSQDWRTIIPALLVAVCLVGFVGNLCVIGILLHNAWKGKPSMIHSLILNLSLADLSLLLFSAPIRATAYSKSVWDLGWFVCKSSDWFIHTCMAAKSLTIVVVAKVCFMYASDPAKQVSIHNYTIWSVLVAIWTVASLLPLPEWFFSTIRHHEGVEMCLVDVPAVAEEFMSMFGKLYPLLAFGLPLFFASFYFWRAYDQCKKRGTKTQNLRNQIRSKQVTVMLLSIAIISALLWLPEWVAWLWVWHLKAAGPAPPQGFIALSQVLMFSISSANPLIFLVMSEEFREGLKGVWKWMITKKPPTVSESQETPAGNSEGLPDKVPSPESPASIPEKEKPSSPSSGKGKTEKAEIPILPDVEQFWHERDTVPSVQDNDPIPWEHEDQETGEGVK
MITF inh = MITF inhibitors, primary screen, biochemical, AlphaScreen, human; AlphaScreen MITF homodimerization, bead proximity signal; Microphthalmia-associated transcription factor (Homo sapiens), O75030; hit rate 0.91% among 650,000; inhibition, % at 2.6 µM; in the data active means inhibition above about 50%;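 further: 0% = vehicle wells with protein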
FBW7 act = FBW7 E3 ligase activators, primary screen, biochemical, AlphaScreen, human. F-box/WD repeat-containing protein 7 (Homo sapiens), Q969H0. AlphaScreen FBW7–phospho-cyclin E peptide binding, activator screen. normalized activity (activation), % at 26.1 µM. hit rate 0.13% among 650,000. AID 1259310, 2017; in the data active means normalized activity above about 1.9%;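 further: purified mutant Fbw7 with reduced substrate affinity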
MITF confirm = MITF inhibitors, retest of hits, confirmation, biochemical, AlphaScreen, triplicate; shares compounds with MITF inh; AlphaScreen MITF homodimerization, biotin/His-MITF beads; hit rate 16% among 4,700; inhibition, % at 2.6 µM;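 active means inhibition above a cutoff derived from the DMSO control wells, cut at about 28% in these data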;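 further: 0% = MITF dimer wells with DMSO only; inhibitors lower the bead chemiluminescence by keeping MITF from dimerizing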
AlphaScreen DR = AlphaScreen optical interference compounds, dose response, counter-screen, biochemical, HTS. shares compounds with MITF inh. hit rate 6% among 480. IC50, µM. AlphaScreen optical interference counterscreen, cell-free; call rule not given here
AS interf ctr = AlphaScreen optical interference compounds, counter-screen for MITF inhibitor project, biochemical, triplicate. shares compounds with MITF inh. LysRS AlphaScreen counterscreen, signal interference. inhibition, % at 2.6 µM. hit rate 7.6% among 4,700. AID 1259376, 2018;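 active means inhibition above a cutoff derived from the DMSO control wells, cut at about 30% in these data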
The depositor's hits bear a star; / = no result given. An excerpt weighted towards active compounds, which were near 3.5% of everything screened.

SMILES	TEAD-YAP block	GPR151 activ	MITF inh	FBW7 act	MITF confirm	AS interf ctr	others
CCSc1ccccc1C(=O)NCc1ccc2c(c1)OCO2	10	-1	75*	0	8	17
CC1CC(C)CN(c2ncnc3c2cnn3-c2ccccc2)C1 (stereo not given)	-56	2	8	0	/	/
Fc1ccc(-c2cc(N3CCN(c4ccccn4)CC3)nc(-c3cccnc3)n2)cc1	6	1	73*	0	15	15
c1ccc2cc(CN3CCOCC3)ccc2c1	-17	1	-5	0	/	/
Cc1oc(C(=O)O)cc1CSCCSCc1cc(C(=O)O)oc1C	1	1	52*	-1	42*	16	AlphaScreen DR=>6.5
CCN(CC(=O)Nc1ccc2c(c1)OCCO2)CC(=O)Nc1ccccc1C(F)(F)F	2	0	89*	0	14	15
COc1oc(-c2ccc(C)cc2)nc1C(F)(F)F	14	-1	10	2	/	/
COc1ccc(OC)c(CN2CCN(Cc3cc(OC)ccc3OC)CC2)c1	-2	3	57*	0	-4	-3
CCC(C)CN1CCC(C2(Cc3ccc(F)cc3)NC(=O)N(CCCN(C)C)C2=O)CC1 (stereo not given)	-8	0	15	0	/	/
Clc1ccc(CN2CCN(C3CC4CCC3C4)CC2)cc1 (stereo not given)	-9	0	79*	0	16	18
COc1cccc(C2C(C#N)=C(N)Oc3n[nH]c(-c4ccc5ccccc5c4)c32)c1 (stereo not given)	-2	1	-3	-1	/	/
Cc1cc(Br)ccc1OCCOCCN1CCN(C)CC1	-7	1	57*	0	-1	2
O=[N+]([O-])c1ccccc1S(=O)(=O)N1CCN(Cc2ccccc2C(F)(F)F)CC1	6	-1	61*	0	8	12
CCCN1CCC(NCCc2ccc(Cl)cc2)CC1	5	0	51*	0	0	1
Fc1ccccc1C1CCN(Cc2ccncc2)CC1	3	0	70*	0	5	12
CCOC(=O)C(=O)Cc1ccc2ccccc2n1	-3	-1	53*	0	5	-6
CSc1cccc(CN2CCN3C(=O)[C@H](COCc4ccccc4)NC(=O)[C@H]3C2)c1	9	-1	16	1	/	/
COc1ccc(C(CNC(=O)c2ccc(Br)cc2)N(C)C)cc1 (stereo not given)	6	1	10	0	/	/
Cc1cc(-c2cnc(C)nc2C2CCCN(Cc3cccnc3)C2)on1 (stereo not given)	4	1	53*	0	9	9
C=Cc1ccc(COc2cc3oc(=O)c(CCCCCC)c(C)c3cc2Cl)cc1	0	-1	4	0	/	/
CC(C)C(=O)NC(=S)Nc1ccc(-c2nc3ncccc3o2)cc1	-7	1	-1	0	/	/
CSc1ccc(/C=C2\N=C(c3cccc(Br)c3)OC2=O)cc1	-16	0	22	1	/	/
COc1ccc(CN2CCN(Cc3ccccn3)CC2)cc1Br	3	0	68*	0	6	18
CC1(C)Cc2c(sc(NC(=O)C(Cc3ccccc3)N3C(=O)c4ccccc4C3=O)c2C#N)C(C)(C)N1 (stereo not given)	2	0	3	0	/	/
CN(C)CCCNc1ncnc2sc3c(c12)CCC3	20	1	79*	0	13	30*
SMILES	TEAD-YAP block	GPR151 activ	MITF inh	FBW7 act	MITF confirm	AS interf ctr	others
COc1ccccc1CN1CCC(N2CCN(C)CC2)CC1	10	0	46	0	/	/
CC(C)NC(=O)c1ccc2c(=O)n(CCC3=CCCCC3)c(=S)[nH]c2c1	5	-1	84*	0	0	-2
COc1cc(N2CCOCC2)ccc1Nc1cc(NC(C)(C)c2ccccc2)c(C(F)(F)F)cn1	-1	-2	58*	0	44*	17	AlphaScreen DR=>6.5
CCOc1ccc(NC(=O)c2ccc(-n3c(N)cc4ccccc4c3=O)cc2)cc1	-3	-2	13	0	/	/
COc1ccc(CN2CCN(Cc3cccnc3)CC2)c(OC)c1OC	4	1	81*	0	12	14
COc1ccc(C[C@@H]2NC(=O)[C@H]3CN(C(=O)NCc4ccccc4)CCN3C2=O)cc1	6	-1	79*	0	72*	-9	AlphaScreen DR=>6.5
Fc1ccc(-c2cc(NCCCn3ccnc3)nc(-c3ccccc3)n2)cc1	7	-1	55*	-1	34*	42*
O=C(CCCCC(=O)Nc1ccc(F)cc1)Nc1ccc(F)cc1	11	-1	56*	1	2	1
COc1cc(CN2CCN(C/C=C/c3ccccc3)CC2)cc(OC)c1OC	-5	-1	67*	0	2	13
CS(=O)(=O)N(CC(=O)N1CCN(Cc2ccc3c(c2)OCO3)CC1)c1ccc(F)cc1	2	0	75*	0	-5	-2
COc1ccc2c(c1)C(c1ccccc1)(C(C)C)C(=O)N2 (stereo not given)	8	0	12	0	/	/
O=C(c1ccsc1)N1CCOc2ccc(CN3CCN(c4ccccc4)CC3)cc2C1	-2	-1	73*	0	-5	-1
Cc1cc(NCc2ccccc2F)n2ncnc2n1	0	0	51*	2	3	11
Fc1ccccc1C1CCN(Cc2cccnc2)CC1	-4	0	35	0	/	/
O=C(c1ccco1)N1CCN(Cc2ccc3c(c2)OCO3)CC1	-3	-1	62*	0	3	-4
COc1ccc(C(=O)Nc2sc(C)c(C)c2C#N)cc1[N+](=O)[O-]	6	-1	74*	0	-6	-6
COc1ccccc1/C=C(/C#N)C(=O)Nc1ccc(O)cc1	10	1	-9	0	/	/
Cc1[nH]ncc1-c1ccc(NC(=O)[C@@H]2Cc3ccccc3CN2)c(OCCN(C)C)c1	-4	-1	67*	0	6	9
O=C(c1cccnc1)N1CCN(c2ccc(Cl)c(Cl)c2)CC1	11	0	-12	0	/	/
CC1(C)Oc2ccc(C(=O)N3CCOCC3)cc2N(Cc2ccc([N+](=O)[O-])cc2)C1=O	-5	0	0	0	/	/
CC1CN(Cc2ccc(F)cc2F)CC(C)O1 (stereo not given)	-3	0	65*	0	0	9
CC1CCN(C(=O)c2cccc3c2-c2ccccc2C3=O)CC1	-5	-1	16	0	/	/
CCN1CCN(CCOc2cccc(Br)c2)CC1	8	0	68*	0	15	20
c1ccc(C2CCC(N3CCN(Cc4ccco4)CC3)CC2)cc1 (stereo not given)	-9	0	67*	0	4	6
